The values below come from article PMC11006913.

Assay in all cases: PBM; 200 nM protein, PBS
Conditions in all cases: dsDNA, one strand shown

Test [1] has as its target HOXA7 (Homo sapiens, UniProt P31268 116-202).
For test [2], the target named is HOXA2 (Homo sapiens, UniProt O43364 129-215, R185T).
Test [3] has as its target T1, NKX2-6 (Homo sapiens, UniProt A6NCS4 118-204, R150C).
T1 sequence: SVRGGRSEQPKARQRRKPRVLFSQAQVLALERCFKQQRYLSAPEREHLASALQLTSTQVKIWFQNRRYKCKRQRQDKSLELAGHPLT

For test [4], the target named is HOXA2 (Homo sapiens, UniProt O43364 129-215, R185K).
Sequence of HOXA2 (Homo sapiens, UniProt O43364 129-215, R185K) (O43364 129-215 R185K): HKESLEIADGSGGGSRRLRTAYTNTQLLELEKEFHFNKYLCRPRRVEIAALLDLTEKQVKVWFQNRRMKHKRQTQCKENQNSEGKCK
For test [5], the target named is HOXA2 (Homo sapiens, UniProt O43364 129-215, Y150S).
Sequence of HOXA2 (Homo sapiens, UniProt O43364 129-215, Y150S) (O43364 129-215 Y150S): as the sequence (O43364 129-215 R185K) above, with Y22S, K57R counted along it
The target in test [6] is HOXA7 (Homo sapiens, UniProt P31268 116-202, W177C).
Sequence of HOXA7 (Homo sapiens, UniProt P31268 116-202, W177C) (P31268 116-202 W177C): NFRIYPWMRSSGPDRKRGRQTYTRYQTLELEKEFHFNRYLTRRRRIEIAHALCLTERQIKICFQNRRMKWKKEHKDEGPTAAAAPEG
The target of test [7] is HOXA2 (Homo sapiens, UniProt O43364 129-215).
Sequence of HOXA2 (Homo sapiens, UniProt O43364 129-215) (O43364 129-215): as the sequence (O43364 129-215 R185K) above, with K57R counted along it
Test [8] addresses HOXB6 (Homo sapiens, UniProt P17509 132-218, K202E).
In test [9] the target is HOXA4 (Homo sapiens, UniProt Q00056 201-287, R217L).
Sequence of HOXA4 (Homo sapiens, UniProt Q00056 201-287, R217L) (Q00056 201-287 R217L): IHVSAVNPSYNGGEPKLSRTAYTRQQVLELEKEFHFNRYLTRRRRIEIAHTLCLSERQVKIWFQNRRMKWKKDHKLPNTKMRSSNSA
In test [10] the target is HOXC10 (Homo sapiens, UniProt Q9NYD6 254-340, K271E).
Sequence of HOXC10 (Q9NYD6 254-340 K271E): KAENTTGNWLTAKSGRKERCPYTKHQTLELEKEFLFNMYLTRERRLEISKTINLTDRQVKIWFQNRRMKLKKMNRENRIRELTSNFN
The target in test [11] is MSX2 (Homo sapiens, UniProt P35548 130-214, F161Y).
Sequence of MSX2 (Homo sapiens, UniProt P35548 130-214, F161Y) (P35548 130-214 F161Y): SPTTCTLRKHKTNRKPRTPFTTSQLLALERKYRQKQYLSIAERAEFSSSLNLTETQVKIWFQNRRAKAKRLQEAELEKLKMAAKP
For test [12], the target named is HOXA4 (Homo sapiens, UniProt Q00056 201-287, W262F).
Sequence of HOXA4 (Homo sapiens, UniProt Q00056 201-287, W262F) (Q00056 201-287 W262F): as the sequence (Q00056 201-287 R217L) above, with L17R, W62F counted along it
The target of test [13] is HOXB6 (Homo sapiens, UniProt P17509 132-218).
Sequence of HOXB6 (Homo sapiens, UniProt P17509 132-218) (P17509 132-218): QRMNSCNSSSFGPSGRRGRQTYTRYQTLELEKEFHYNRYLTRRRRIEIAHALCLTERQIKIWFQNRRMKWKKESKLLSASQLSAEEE
Test [14] addresses MSX2 (Homo sapiens, UniProt P35548 130-214, R199I).
The target in test [15] is MSX2 (Homo sapiens, UniProt P35548 130-214).
Sequence of MSX2 (Homo sapiens, UniProt P35548 130-214) (P35548 130-214): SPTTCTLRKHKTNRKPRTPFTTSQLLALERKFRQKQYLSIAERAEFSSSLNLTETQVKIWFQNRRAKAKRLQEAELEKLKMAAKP
For test [16], the target named is HOXD13 (Homo sapiens, UniProt P35453 263-343, T313R).
Sequence of HOXD13 (Homo sapiens, UniProt P35453 263-343, T313R) (P35453 263-343 T313R): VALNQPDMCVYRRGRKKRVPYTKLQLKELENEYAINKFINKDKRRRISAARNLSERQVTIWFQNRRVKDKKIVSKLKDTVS
In test [17] the target is HOXD13 (Homo sapiens, UniProt P35453 263-343).
Sequence of HOXD13 (Homo sapiens, UniProt P35453 263-343) (P35453 263-343): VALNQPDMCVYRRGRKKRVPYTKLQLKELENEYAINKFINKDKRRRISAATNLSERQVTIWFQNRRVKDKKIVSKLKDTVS
In test [18] the target is ALX1 (Homo sapiens, UniProt Q15699 118-204, L144V).
Sequence of ALX1 (Homo sapiens, UniProt Q15699 118-204, L144V) (Q15699 118-204 L144V): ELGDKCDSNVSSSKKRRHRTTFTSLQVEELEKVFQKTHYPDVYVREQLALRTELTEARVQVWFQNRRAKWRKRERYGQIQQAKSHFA
The target in test [19] is ALX1 (Homo sapiens, UniProt Q15699 118-204, L144R).
Sequence of ALX1 (Homo sapiens, UniProt Q15699 118-204, L144R) (Q15699 118-204 L144R): as the sequence (Q15699 118-204 L144V) above, with V27R counted along it
Test [20] has as its target ALX1 (Homo sapiens, UniProt Q15699 118-204).
For test [21], the target named is PITX2 (Homo sapiens, UniProt Q99697 72-157).
In test [22] the target is ALX3 (Homo sapiens, UniProt O95076 139-225).
Sequence of ALX3 (O95076 139-225): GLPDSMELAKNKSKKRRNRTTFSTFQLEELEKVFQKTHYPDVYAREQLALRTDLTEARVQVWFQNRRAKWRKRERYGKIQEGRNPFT
For test [23], the target named is PROP1 (Homo sapiens, UniProt O75360 56-141).
Sequence of PROP1 (Homo sapiens, UniProt O75360 56-141) (O75360 56-141): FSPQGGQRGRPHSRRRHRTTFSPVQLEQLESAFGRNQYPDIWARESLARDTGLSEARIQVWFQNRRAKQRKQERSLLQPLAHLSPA
The target of test [24] is PROP1 (Homo sapiens, UniProt O75360 56-141, R99H).
Sequence of PROP1 (Homo sapiens, UniProt O75360 56-141, R99H) (O75360 56-141 R99H): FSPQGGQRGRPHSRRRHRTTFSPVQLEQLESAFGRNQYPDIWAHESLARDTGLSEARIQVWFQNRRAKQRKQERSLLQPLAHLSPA
In test [25] the target is PROP1 (Homo sapiens, UniProt O75360 56-141, F88S).
Sequence of PROP1 (Homo sapiens, UniProt O75360 56-141, F88S) (O75360 56-141 F88S): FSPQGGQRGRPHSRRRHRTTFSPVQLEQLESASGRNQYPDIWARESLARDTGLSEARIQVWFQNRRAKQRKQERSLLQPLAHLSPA

Sequence of HOXA7 (Homo sapiens, UniProt P31268 116-202) (P31268 116-202): as the sequence (P31268 116-202 W177C) above, with C62W counted along it
Sequence of MSX2 (Homo sapiens, UniProt P35548 130-214, R199I) (P35548 130-214 R199I): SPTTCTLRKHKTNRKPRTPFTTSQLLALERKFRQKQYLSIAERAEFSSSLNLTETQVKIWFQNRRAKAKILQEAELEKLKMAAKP
Sequence of ALX1 (Homo sapiens, UniProt Q15699 118-204) (Q15699 118-204): as the sequence (Q15699 118-204 L144V) above, with V27L counted along it
Sequence of HOXA2 (Homo sapiens, UniProt O43364 129-215, R185T) (O43364 129-215 R185T): as the sequence (O43364 129-215 R185K) above, with K57T counted along it
Sequence of HOXB6 (Homo sapiens, UniProt P17509 132-218, K202E) (P17509 132-218 K202E): as the sequence (P17509 132-218) above, with K71E counted along it

Take CCAGCTGG: the binding signal in test [1] was 8.23 upbm affinity estimate (log intensity, higher = more binding, comparable within an allelic series); in [2], 7.34 upbm affinity estimate (log intensity, higher = more binding, comparable within an allelic series); in test [3], 9.68 upbm affinity estimate (log intensity, higher = more binding, comparable within an allelic series); in test [4], 10.4 upbm affinity estimate (log intensity, higher = more binding, comparable within an allelic series); in test [5], 10.5 upbm affinity estimate (log intensity, higher = more binding, comparable within an allelic series); in [6], 8.36 upbm affinity estimate (log intensity, higher = more binding, comparable within an allelic series). Further, the binding signal in test [7] is 7.34 upbm affinity estimate (log intensity, higher = more binding, comparable within an allelic series).

In the case of AATTACCT, the binding signal in [1] was 11.3 upbm affinity estimate (log intensity, higher = more binding, comparable within an allelic series); in test [8], 9.87 upbm affinity estimate (log intensity, higher = more binding, comparable within an allelic series); in [9], 12.1 upbm affinity estimate (log intensity, higher = more binding, comparable within an allelic series); in test [10] it was 11.9 upbm affinity estimate (log intensity, higher = more binding, comparable within an allelic series); in test [11], 12.9 upbm affinity estimate (log intensity, higher = more binding, comparable within an allelic series); in test [6], 8.74 upbm affinity estimate (log intensity, higher = more binding, comparable within an allelic series). For the same sequence, the binding signal was 11.5 upbm affinity estimate (log intensity, higher = more binding, comparable within an allelic series) in test [12] and 11.8 upbm affinity estimate (log intensity, higher = more binding, comparable within an allelic series) in test [13].

Consider CCTTCCGC, for which the binding signal is 8.39 upbm affinity estimate (log intensity, higher = more binding, comparable within an allelic series) in test [1] and 8.37 upbm affinity estimate (log intensity, higher = more binding, comparable within an allelic series) in test [6].

In the case of GAGGGACC, the binding signal is 8.55 upbm affinity estimate (log intensity, higher = more binding, comparable within an allelic series) in [1]; 9.48 upbm affinity estimate (log intensity, higher = more binding, comparable within an allelic series) in test [14]; 9.7 upbm affinity estimate (log intensity, higher = more binding, comparable within an allelic series) in test [15]; 9.64 upbm affinity estimate (log intensity, higher = more binding, comparable within an allelic series) in [11]; 8.33 upbm affinity estimate (log intensity, higher = more binding, comparable within an allelic series) in test [6].

Regarding ATTACCAC, the binding signal in test [1] is 10.4 upbm affinity estimate (log intensity, higher = more binding, comparable within an allelic series); in test [16], 10.1 upbm affinity estimate (log intensity, higher = more binding, comparable within an allelic series); in test [17] it was 10.7 upbm affinity estimate (log intensity, higher = more binding, comparable within an allelic series); in [6], 8.73 upbm affinity estimate (log intensity, higher = more binding, comparable within an allelic series).

Take ATATTAGA: the binding signal was 9.95 upbm affinity estimate (log intensity, higher = more binding, comparable within an allelic series) in test [1]; 11.1 upbm affinity estimate (log intensity, higher = more binding, comparable within an allelic series) in test [14]; 11.8 upbm affinity estimate (log intensity, higher = more binding, comparable within an allelic series) in test [15]; 11.5 upbm affinity estimate (log intensity, higher = more binding, comparable within an allelic series) in [11]; 8.88 upbm affinity estimate (log intensity, higher = more binding, comparable within an allelic series) in test [6].

For CGTCGCCC, the binding signal in test [1] is 8.61 upbm affinity estimate (log intensity, higher = more binding, comparable within an allelic series); in [18], 6.4 upbm affinity estimate (log intensity, higher = more binding, comparable within an allelic series); in [19] it was 6.34 upbm affinity estimate (log intensity, higher = more binding, comparable within an allelic series); in test [6] it was 8.42 upbm affinity estimate (log intensity, higher = more binding, comparable within an allelic series); in [20], 6.57 upbm affinity estimate (log intensity, higher = more binding, comparable within an allelic series).

Turning to AGGGCATG, the binding signal is 8.51 upbm affinity estimate (log intensity, higher = more binding, comparable within an allelic series) in test [1]; 7.96 upbm affinity estimate (log intensity, higher = more binding, comparable within an allelic series) in [21]; 8.49 upbm affinity estimate (log intensity, higher = more binding, comparable within an allelic series) in [6].

Turning to AACTTTAT, the binding signal is 9.71 upbm affinity estimate (log intensity, higher = more binding, comparable within an allelic series) in [1]; 9.63 upbm affinity estimate (log intensity, higher = more binding, comparable within an allelic series) in test [22]; 8.8 upbm affinity estimate (log intensity, higher = more binding, comparable within an allelic series) in test [6].

As to GTATTTAA, the binding signal is 10.1 upbm affinity estimate (log intensity, higher = more binding, comparable within an allelic series) in [1]; 9.2 upbm affinity estimate (log intensity, higher = more binding, comparable within an allelic series) in test [23]; 8.79 upbm affinity estimate (log intensity, higher = more binding, comparable within an allelic series) in test [24]; 7.52 upbm affinity estimate (log intensity, higher = more binding, comparable within an allelic series) in [25]; 8.94 upbm affinity estimate (log intensity, higher = more binding, comparable within an allelic series) in [6].

Consider CTGCTTCA, for which the binding signal in test [1] was 8.51 upbm affinity estimate (log intensity, higher = more binding, comparable within an allelic series); in test [21], 7.83 upbm affinity estimate (log intensity, higher = more binding, comparable within an allelic series); in test [6], 8.44 upbm affinity estimate (log intensity, higher = more binding, comparable within an allelic series).

Turning to CTGGATGC, the binding signal in test [1] was 8.4 upbm affinity estimate (log intensity, higher = more binding, comparable within an allelic series); in test [6] it was 8.44 upbm affinity estimate (log intensity, higher = more binding, comparable within an allelic series).

In the case of GAGCCAGC, the binding signal in test [1] was 8.52 upbm affinity estimate (log intensity, higher = more binding, comparable within an allelic series); in test [6] it was 8.41 upbm affinity estimate (log intensity, higher = more binding, comparable within an allelic series).

For ATCATCTA, the binding signal in [1] was 9.36 upbm affinity estimate (log intensity, higher = more binding, comparable within an allelic series); in [6] it was 8.74 upbm affinity estimate (log intensity, higher = more binding, comparable within an allelic series).

Turning to CTCATTTA, the binding signal in test [1] is 9.93 upbm affinity estimate (log intensity, higher = more binding, comparable within an allelic series); in test [6], 8.72 upbm affinity estimate (log intensity, higher = more binding, comparable within an allelic series).

In the case of AGCTCGGA, the binding signal was 8.37 upbm affinity estimate (log intensity, higher = more binding, comparable within an allelic series) in test [1] and 8.35 upbm affinity estimate (log intensity, higher = more binding, comparable within an allelic series) in [6].

For the sequence AGACGGCG, the binding signal in test [1] was 8.6 upbm affinity estimate (log intensity, higher = more binding, comparable within an allelic series); in [6], 8.4 upbm affinity estimate (log intensity, higher = more binding, comparable within an allelic series).

With CACCGCTA, the binding signal in [1] was 8.52 upbm affinity estimate (log intensity, higher = more binding, comparable within an allelic series); in [6], 8.43 upbm affinity estimate (log intensity, higher = more binding, comparable within an allelic series).
